Tested on: Vero E6 infected with SARS-CoV-2
Assay: inhibition of SARS-CoV-2 cytopathic effect; higher = more antiviral protection, active = above 15
Conditions: 48 h

Measured: inhibition of SARS-CoV-2 cytopathic effect

CNC[C@H](O)c1ccc(O)c(O)c1 [epinephrine]
inactive: 1 nM 3.04% | 8.33 nM 3.04% | 100 nM -1.01% | 833.33 nM 0.24% | 10000 nM -0.94%

Cc1cc(C)c(N(Cc2ccccc2)S(=O)(=O)c2ccc(OCCNC(=O)c3cc4ccccc4o3)cc2)c(C(=O)NO)c1
inactive: 1 nM -0.99% | 8.33 nM 0.92% | 100 nM -1.74% | 833.33 nM -1.22% | 10000 nM -6.93%

NCCCNCCCCNCCCN [spermine]
inactive: 1 nM 1.74% | 8.33 nM -5.72% | 100 nM -0.71% | 833.33 nM -2% | 10000 nM 2.37%

C=C[C@](C)(O)CC[C@@H]1[C@@]2(C)CCCC(C)(C)[C@@H]2CC[C@@]1(C)O [sclareol]
inactive: 1 nM 0.36% | 8.33 nM -0.46% | 100 nM -0.66% | 833.33 nM -1.37% | 10000 nM -4.46%

COc1ccnc2[nH]cc(C(=O)C(=O)N3CCN(C(=O)c4ccccc4)C[C@H]3C)c12
inactive: 1 nM 1.91% | 8.33 nM -1.88% | 100 nM -0.3% | 833.33 nM 0.28% | 10000 nM 1.74%

CCCCc1nc(Cl)c(CO)n1Cc1ccc(-c2ccccc2-c2nnn[nH]2)cc1 [losartan]
inactive: 1 nM 0.46% | 8.33 nM 1.87% | 100 nM -0.81% | 833.33 nM -2.88% | 10000 nM -1.4%

Cc1cc(O)ccc1Cl [chlorocresol]
inactive: 1 nM -0.46% | 8.33 nM 2.29% | 100 nM 1.47% | 833.33 nM 1.63% | 10000 nM 1.88%

c1ccc(-c2oc3ncnc(NC[C@@H]4CCCO4)c3c2-c2ccccc2)cc1
inactive: 1 nM 0.95% | 8.33 nM 0.57% | 100 nM 0% | 833.33 nM 0.71% | 10000 nM 1.78%

COc1cc2c(Oc3ccc(NC(=O)C4(C(=O)Nc5ccc(F)cc5)CC4)cc3F)ccnc2cc1OCCCN1CCOCC1 [foretinib]
inactive: 1 nM -0.07% | 8.33 nM -1.17% | 100 nM 2.06% | 833.33 nM -5.86% | 10000 nM -22.4%

N[C@@H](Cc1ccc(Cl)cc1)C(=O)O (racemic) [fenclonine-(+/-)]
inactive: 1 nM 1.09% | 8.33 nM 0.73% | 100 nM 0.7% | 833.33 nM 4.29% | 10000 nM 3%

O=C(c1ccccc1)c1ccc2n1CCC2C(=O)O (stereo not given) [ketorolac]
inactive: 1 nM -4.39% | 8.33 nM -2.99% | 100 nM -1.5% | 833.33 nM 2.44% | 10000 nM -4.37%

CC(C)(C)C(=O)OCOC(=O)[C@@H]1N2C(=O)[C@@H](NC(=O)[C@H](N)c3ccccc3)[C@H]2SC1(C)C [pivampicillin]
inactive: 1 nM 3.04% | 8.33 nM 3.24% | 100 nM 2.48% | 833.33 nM 0.64% | 10000 nM -3.25%

C=C[C@@H]1C[C@]1(NC(=O)[C@@H]1C[C@@H]2CN1C(=O)[C@H](C(C)(C)C)NC(=O)O[C@@H]1C[C@H]1CCCCCc1nc3ccc(OC)cc3nc1O2)C(=O)NS(=O)(=O)C1CC1 [grazoprevir]
inactive: 1 nM -0.59% | 8.33 nM -3.18% | 100 nM -2.52% | 833.33 nM 1.78% | 10000 nM 1.23%

Cc1cc(NC(=O)C2=C(O)c3ccccc3S(=O)(=O)N2C)no1 [isoxicam]
inactive: 1 nM -3.86% | 8.33 nM -3.12% | 100 nM -4.12% | 833.33 nM -2.59% | 10000 nM -0.72%

C[C@@H]1CC[C@H]2C(C)(C)[C@H]3C[C@@]12CC[C@@]3(C)O [cedrol]
inactive: 1 nM -1.18% | 8.33 nM -3.1% | 100 nM -1.28% | 833.33 nM -1.1% | 10000 nM -1.09%

O=C(Nc1nc2ccc(NC(=O)C34CC5CC(CC(C5)C3)C4)cc2s1)c1ccccc1
inactive: 1 nM 1.55% | 8.33 nM 3.1% | 100 nM 0.95% | 833.33 nM 2.14% | 10000 nM -6.77%

OCCNC1CCCc2c1[nH]c1ccc(-c3ccccc3)cc21 (stereo not given) [casin]
inactive: 1 nM -1.66% | 8.33 nM 3% | 100 nM 1.22% | 833.33 nM -2.43% | 10000 nM 14.4%

Nc1ncnc2c1ncn2[C@@H]1O[C@H](COP(=O)(O)OP(=O)(O)OP(=O)(O)OP(=O)(O)OC[C@H]2O[C@@H](n3cnc4c(N)ncnc43)[C@H](O)[C@@H]2O)[C@@H](O)[C@H]1O [diadenosine-tetraphosphate]
inactive: 1 nM 1.69% | 8.33 nM 0.56% | 100 nM 0.34% | 833.33 nM 1.06% | 10000 nM -1.97%

— the supplement of paper PMC13380429
